# Experimental data published in PubChem BioAssay (EPA / NIEHS).
# Results filed as inconclusive are left out. The source made the active and inactive calls. How the source made its calls, unless noted: active means hit-call score of the fitted dose curve at least 0.9, where 1 is the maximum; inconclusive means response in the unintended direction; inactive means score below 0.9.
# Legend:
# [1] = target: Nuclear receptor subfamily 1 group I member 2 (Homo sapiens) (UniProt O75469); test: ATG_PXR_TRANS: Attagene TRANS-FACTORIAL HepG2 Assay for human Pregnane X Receptor (PXR) (AID 2283008)
# Sequence of Nuclear receptor subfamily 1 group I member 2 (Homo sapiens) (O75469 whole entry, looked up, the tested form may be a part): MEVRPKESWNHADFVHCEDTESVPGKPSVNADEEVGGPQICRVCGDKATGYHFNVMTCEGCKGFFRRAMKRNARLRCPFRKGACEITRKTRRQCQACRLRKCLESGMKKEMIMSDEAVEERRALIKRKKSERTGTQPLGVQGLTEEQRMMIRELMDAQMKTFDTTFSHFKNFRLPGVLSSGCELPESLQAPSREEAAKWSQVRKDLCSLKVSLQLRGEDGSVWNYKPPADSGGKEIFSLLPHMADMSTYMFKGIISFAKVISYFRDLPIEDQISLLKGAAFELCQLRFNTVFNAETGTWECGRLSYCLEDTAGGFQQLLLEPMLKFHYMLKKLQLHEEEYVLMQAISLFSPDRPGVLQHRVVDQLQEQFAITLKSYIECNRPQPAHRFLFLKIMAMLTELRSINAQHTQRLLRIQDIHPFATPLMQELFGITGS
# How it was run: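 Multiplexed TRANS reporter panel in HepG2; this component tracks PXR-Gal4-driven reporter mRNA after 24 h dosing, measured by RT-PCR with capillary electrophoresis fluorescence, fitted against DMSO.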
# [2] = target: human Retinoic Acid Receptor gamma (RARg), RARG (gene 5916) (UniProt P13631); test: ATG_RARg_TRANS: Attagene TRANS-FACTORIAL HepG2 Assay for human Retinoic Acid Receptor gamma (RARg) (AID 2283009)
# Sequence of human Retinoic Acid Receptor gamma (RARg), RARG (gene 5916) (P13631 whole entry, looked up, the tested form may be a part): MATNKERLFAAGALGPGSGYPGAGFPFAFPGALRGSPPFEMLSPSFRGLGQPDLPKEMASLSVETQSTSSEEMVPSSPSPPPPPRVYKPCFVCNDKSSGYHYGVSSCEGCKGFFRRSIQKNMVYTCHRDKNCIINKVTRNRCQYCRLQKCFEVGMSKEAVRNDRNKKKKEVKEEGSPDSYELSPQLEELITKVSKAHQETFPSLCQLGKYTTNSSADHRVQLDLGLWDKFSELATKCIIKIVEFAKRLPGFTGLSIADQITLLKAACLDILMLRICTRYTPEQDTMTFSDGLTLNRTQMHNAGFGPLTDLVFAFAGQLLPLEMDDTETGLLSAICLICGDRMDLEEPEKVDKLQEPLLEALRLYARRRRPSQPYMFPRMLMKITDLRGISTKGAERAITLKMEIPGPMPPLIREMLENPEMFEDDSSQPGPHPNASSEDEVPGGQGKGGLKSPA
# How it was run: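 Gain-of-signal relative to DMSO is reported from fluorescent capillary electrophoresis of RT-PCR reporter products. These came from HepG2 cells expressing transfected RARg-GAL4 chimeras with UAS reporters, harvested 24 h after dosing.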
# [3] = target: human RAR-related Orphan Receptor beta (RORb), RORB (gene 6096) (UniProt Q92753); test: ATG_RORb_TRANS: Attagene TRANS-FACTORIAL HepG2 Assay for human RAR-related Orphan Receptor beta (RORb) (AID 2283010)
# Sequence of human RAR-related Orphan Receptor beta (RORb), RORB (gene 6096) (Q92753 whole entry, looked up, the tested form may be a part): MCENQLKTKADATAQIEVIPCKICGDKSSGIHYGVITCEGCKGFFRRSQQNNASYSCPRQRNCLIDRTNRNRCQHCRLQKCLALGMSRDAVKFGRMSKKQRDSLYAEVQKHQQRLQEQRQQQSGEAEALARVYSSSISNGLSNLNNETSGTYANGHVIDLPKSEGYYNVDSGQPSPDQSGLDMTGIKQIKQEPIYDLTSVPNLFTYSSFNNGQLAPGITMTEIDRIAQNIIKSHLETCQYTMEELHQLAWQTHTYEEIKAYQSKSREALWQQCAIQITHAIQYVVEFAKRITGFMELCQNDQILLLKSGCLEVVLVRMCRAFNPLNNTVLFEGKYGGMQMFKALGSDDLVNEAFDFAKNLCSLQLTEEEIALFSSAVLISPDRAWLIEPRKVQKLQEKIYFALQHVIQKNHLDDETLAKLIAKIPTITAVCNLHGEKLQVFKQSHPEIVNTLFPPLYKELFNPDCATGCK
# How it was run: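 Multiplexed transcription-factor reporter assay: HepG2 cells transiently carrying NR-Gal4/GAL4-UAS constructs, 24 h treatment, mRNA quantified by RT-PCR plus capillary electrophoresis fluorescence; activity scored as induction over DMSO.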
# [4] = target: human RAR-related Orphan Receptor gamma (RORg), RORC (gene 6097) (UniProt P51449); test: ATG_RORg_TRANS: Attagene TRANS-FACTORIAL HepG2 Assay for human RAR-related Orphan Receptor gamma (RORg) (AID 2283011)
# Sequence of human RAR-related Orphan Receptor gamma (RORg), RORC (gene 6097) (P51449 whole entry, looked up, the tested form may be a part): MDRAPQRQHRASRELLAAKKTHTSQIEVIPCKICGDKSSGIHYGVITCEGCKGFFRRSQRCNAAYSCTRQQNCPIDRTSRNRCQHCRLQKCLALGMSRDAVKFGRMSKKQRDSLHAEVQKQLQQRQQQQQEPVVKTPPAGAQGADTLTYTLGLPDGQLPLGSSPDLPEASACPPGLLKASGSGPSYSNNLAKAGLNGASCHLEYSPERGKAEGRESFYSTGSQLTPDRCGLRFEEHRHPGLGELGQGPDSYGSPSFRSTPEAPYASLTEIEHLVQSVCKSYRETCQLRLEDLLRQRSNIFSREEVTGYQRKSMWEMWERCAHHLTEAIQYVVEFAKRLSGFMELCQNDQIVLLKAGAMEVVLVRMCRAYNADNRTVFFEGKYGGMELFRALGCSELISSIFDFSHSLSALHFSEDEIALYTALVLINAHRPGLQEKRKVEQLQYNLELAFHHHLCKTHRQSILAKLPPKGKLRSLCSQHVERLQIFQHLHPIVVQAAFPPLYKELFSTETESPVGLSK
# How it was run: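 Chimeric RORg-Gal4 transactivation in transfected HepG2; 24 h exposure; RT-PCR/capillary electrophoresis readout of reporter mRNA, DMSO baseline.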
# [5] = target: human Thyroid Receptor alpha (THRa1), THRA (gene 7067) (UniProt P10827); test: ATG_THRa1_TRANS: Attagene TRANS-FACTORIAL HepG2 Assay for human Thyroid Receptor alpha (THRa1) (AID 2283014)
# Sequence of human Thyroid Receptor alpha (THRa1), THRA (gene 7067) (P10827 whole entry, looked up, the tested form may be a part): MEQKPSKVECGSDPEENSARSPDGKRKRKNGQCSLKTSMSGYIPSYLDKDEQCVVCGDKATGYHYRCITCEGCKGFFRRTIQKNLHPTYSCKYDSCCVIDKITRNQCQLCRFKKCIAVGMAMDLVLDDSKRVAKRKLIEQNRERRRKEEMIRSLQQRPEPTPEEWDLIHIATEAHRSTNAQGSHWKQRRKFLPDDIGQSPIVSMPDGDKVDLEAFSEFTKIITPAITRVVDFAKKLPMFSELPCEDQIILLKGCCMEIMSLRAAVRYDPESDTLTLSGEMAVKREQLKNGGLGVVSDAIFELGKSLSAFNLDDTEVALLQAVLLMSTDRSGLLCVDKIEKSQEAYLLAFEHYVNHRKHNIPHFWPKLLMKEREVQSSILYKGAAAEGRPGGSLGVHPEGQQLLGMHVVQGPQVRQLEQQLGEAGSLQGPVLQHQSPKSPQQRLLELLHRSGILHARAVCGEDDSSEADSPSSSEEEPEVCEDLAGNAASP
# How it was run: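 Measured here is mRNA from a GAL4-UAS reporter in transfected HepG2 cells carrying a Gal4-fused receptor, 24 h post-dose. DMSO served as negative control and baseline.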
# [6] = read-out: E-selectin (Homo sapiens) (UniProt P16581); test: BSK_3C_Eselectin: BioMAP Diversity Plus: 3C Assay for Eselectin Biomarker Activity (AID 2283015; active means hit-call score of the fitted dose curve at least 0.9, where 1 is the maximum; inactive means score below 0.9;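 on outcome: cell surface E-selectin protein quantified by ELISA 24 h after dosing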); settings: primary human endothelial cells (HUVEC); actives raise or lower the signal
# How it was run: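 Endpoint derived by bidirectional fitting against DMSO vehicle; signal is ELISA-detected E-selectin from primary HUVEC at 24 h post-dosing, with parallel SRB staining (0.1% SRB, 560 nm) flagging cytotoxicity.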
# [7] = read-out: Interleukin-1 alpha (IL1a), IL1A (gene 3552); test: BSK_BE3C_IL1a: BioMAP Diversity Plus: BE3C Assay for Interleukin-1 alpha (IL1a) Biomarker Activity (AID 2283016; active means hit-call score of the fitted dose curve at least 0.9, where 1 is the maximum; inactive means score below 0.9); settings: primary human bronchial epithelial cells; actives raise or lower the signal
# How it was run: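 Measured in human lung primary bronchial epithelial cells: IL-1a by ELISA at 24 h after dosing, with bidirectional fitting against DMSO.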
# [8] = read-out: Monocyte Chemoattractant Protein-1 (MCP1), CCL2 (gene 6347); test: BSK_3C_MCP1: BioMAP Diversity Plus: 3C Assay for Monocyte Chemoattractant Protein-1 (MCP1) Biomarker Activity (AID 2283017; active means hit-call score of the fitted dose curve at least 0.9, where 1 is the maximum; inactive means score below 0.9); settings: primary human endothelial cells (HUVEC); actives raise or lower the signal
# How it was run: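 Using human vascular primary endothelium, researchers measured MCP-1 by ELISA 24 h after treatment, with DMSO serving as negative control for bidirectional fitting.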
# [9] = target: Retinoic acid receptor RXR-alpha (Homo sapiens) (UniProt P19793); test: ATG_RXRa_TRANS: Attagene TRANS-FACTORIAL HepG2 Assay for human Retinoid X Receptor alpha (RXRa) (AID 2283012)
# Sequence of Retinoic acid receptor RXR-alpha (Homo sapiens) (P19793 whole entry, looked up, the tested form may be a part): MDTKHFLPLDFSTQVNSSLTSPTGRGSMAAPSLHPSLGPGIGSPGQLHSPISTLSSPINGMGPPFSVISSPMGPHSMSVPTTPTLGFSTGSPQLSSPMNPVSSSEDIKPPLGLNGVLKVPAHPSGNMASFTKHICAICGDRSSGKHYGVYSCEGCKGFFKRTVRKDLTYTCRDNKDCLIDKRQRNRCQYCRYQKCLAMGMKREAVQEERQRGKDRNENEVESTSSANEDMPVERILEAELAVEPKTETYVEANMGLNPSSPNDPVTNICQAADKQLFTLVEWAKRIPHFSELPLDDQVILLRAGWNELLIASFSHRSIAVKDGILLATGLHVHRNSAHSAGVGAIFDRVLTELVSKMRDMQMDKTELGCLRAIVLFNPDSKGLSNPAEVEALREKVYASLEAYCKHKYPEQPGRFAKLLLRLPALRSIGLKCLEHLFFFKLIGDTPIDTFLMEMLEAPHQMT
# How it was run: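 Chimeric NR-GAL4 trans-activation in HepG2, 24 h treatment; reporter transcripts quantified by fluorescence on capillary electrophoresis, analysed for upward change from DMSO.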
# [10] = target: human Retinoid X Receptor beta (RXRb), RXRB (gene 6257) (UniProt P28702); test: ATG_RXRb_TRANS: Attagene TRANS-FACTORIAL HepG2 Assay for human Retinoid X Receptor beta (RXRb) (AID 2283013)
# Sequence of human Retinoid X Receptor beta (RXRb), RXRB (gene 6257) (P28702 whole entry, looked up, the tested form may be a part): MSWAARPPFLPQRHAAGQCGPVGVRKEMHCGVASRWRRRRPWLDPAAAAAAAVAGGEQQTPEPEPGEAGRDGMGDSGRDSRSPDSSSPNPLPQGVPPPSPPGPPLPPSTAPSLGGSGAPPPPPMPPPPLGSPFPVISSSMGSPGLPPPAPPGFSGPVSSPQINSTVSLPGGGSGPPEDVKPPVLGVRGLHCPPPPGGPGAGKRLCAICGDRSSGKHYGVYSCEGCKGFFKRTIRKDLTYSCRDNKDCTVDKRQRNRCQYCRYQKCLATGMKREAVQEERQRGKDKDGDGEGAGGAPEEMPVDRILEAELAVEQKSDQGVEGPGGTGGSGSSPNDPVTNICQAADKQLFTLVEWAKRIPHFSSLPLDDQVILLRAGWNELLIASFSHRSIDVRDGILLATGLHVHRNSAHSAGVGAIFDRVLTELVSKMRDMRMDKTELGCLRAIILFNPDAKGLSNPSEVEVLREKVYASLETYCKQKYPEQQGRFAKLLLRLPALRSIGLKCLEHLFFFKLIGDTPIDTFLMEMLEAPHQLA
# How it was run: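 After a 24 h incubation with test chemical, transfected HepG2 cells carrying NR-Gal4 fusions and GAL4-UAS reporter transcription units yield RNA whose reporter cDNA is FAM-labelled, HpaI-cut and sized by capillary electrophoresis; increases over DMSO are scored.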
# Sequence of E-selectin (Homo sapiens) (P16581 whole entry, looked up): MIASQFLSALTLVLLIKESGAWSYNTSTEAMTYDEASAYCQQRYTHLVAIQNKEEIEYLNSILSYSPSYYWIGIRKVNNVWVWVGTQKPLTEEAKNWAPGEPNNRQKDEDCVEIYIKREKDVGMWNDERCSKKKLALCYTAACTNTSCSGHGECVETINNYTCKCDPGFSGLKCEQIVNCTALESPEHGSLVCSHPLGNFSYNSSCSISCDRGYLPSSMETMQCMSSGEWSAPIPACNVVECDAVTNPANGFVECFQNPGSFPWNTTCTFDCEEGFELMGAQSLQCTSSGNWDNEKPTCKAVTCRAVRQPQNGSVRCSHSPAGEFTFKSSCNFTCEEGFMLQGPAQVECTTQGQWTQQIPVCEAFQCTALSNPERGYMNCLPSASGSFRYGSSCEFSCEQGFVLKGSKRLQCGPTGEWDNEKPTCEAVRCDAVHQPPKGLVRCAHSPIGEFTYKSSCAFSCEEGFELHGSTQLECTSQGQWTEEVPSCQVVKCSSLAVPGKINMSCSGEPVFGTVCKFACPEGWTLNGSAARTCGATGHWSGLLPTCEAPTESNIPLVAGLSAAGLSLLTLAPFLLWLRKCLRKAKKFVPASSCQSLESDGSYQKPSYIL
SMILES,outcome [1],outcome [2],outcome [3],outcome [4],outcome [5],outcome [6],outcome [7],outcome [8],AC50 [1],outcome [9],outcome [10],AC50 [6],AC50 [8]
COP(=O)(OC)O/C(C)=C/C(=O)N(C)C,inactive,inactive,inactive,inactive,inactive,inactive,inactive,inactive,–,–,–,–,–
CC(C)(C)C(=O)C(Oc1ccc(Cl)cc1)n1cncn1 (centres undefined),–,inactive,–,–,inactive,inactive,inactive,inactive,19.9 µM (active),inactive,inactive,–,–
CC(C)=CC1C(C(=O)OCc2coc(Cc3ccccc3)c2)C1(C)C (centres undefined),inactive,inactive,–,–,inactive,–,inactive,–,–,inactive,inactive,8.92 µM (active),10.4 µM (active)
CC1(C)C(C(=O)OC(C#N)c2cccc(Oc3ccccc3)c2)C1(C)C (centres undefined),–,inactive,–,–,inactive,inactive,inactive,–,9.21 µM (active),–,inactive,–,–
CC1(C)C(C=C(Cl)Cl)C1C(=O)OC(C#N)c1cccc(Oc2ccccc2)c1 (centres undefined),–,inactive,inactive,inactive,–,inactive,inactive,inactive,9.82 µM (active),–,inactive,–,–
COc1cc(OC)nc(NC(=O)NS(=O)(=O)c2ncccc2OCC(F)(F)F)n1,inactive,–,inactive,inactive,–,inactive,inactive,inactive,–,–,inactive,–,–
CC1(C)CON(Cc2ccccc2Cl)C1=O,inactive,inactive,inactive,inactive,inactive,inactive,inactive,inactive,–,inactive,–,–,–
CCOc1nc(C(Cl)(Cl)Cl)ns1,inactive,inactive,inactive,inactive,inactive,inactive,inactive,inactive,–,–,inactive,–,–
CCCCC(C#N)(Cn1cncn1)c1ccc(Cl)cc1 (centres undefined),inactive,inactive,–,inactive,–,inactive,inactive,inactive,–,–,inactive,–,–
CCOP(=S)(OCC)Oc1nc(Cl)n(C(C)C)n1,–,–,inactive,inactive,inactive,inactive,inactive,inactive,2.39 µM (active),–,inactive,–,–
C=C(C)CN(CC)c1c([N+](=O)[O-])cc(C(F)(F)F)cc1[N+](=O)[O-],–,inactive,–,inactive,–,inactive,inactive,inactive,13.6 µM (active),inactive,inactive,–,–
CC1(C)CCC(=Cc2ccc(Cl)cc2)C1(O)Cn1cncn1 (centres undefined),–,inactive,–,–,–,inactive,inactive,inactive,9.33 µM (active),–,inactive,–,–
Cc1cnc(C2=NC(C)(C(C)C)C(=O)N2)c(C(=O)O)c1 (centres undefined),–,inactive,inactive,inactive,inactive,inactive,inactive,inactive,50 µM (active),inactive,inactive,–,–
CCC(C)n1c(=O)[nH]c(C)c(Br)c1=O (centres undefined),inactive,–,inactive,inactive,inactive,inactive,inactive,inactive,–,–,inactive,–,–
CC(C)Oc1cccc(NC(=O)c2ccccc2C(F)(F)F)c1,–,inactive,inactive,inactive,inactive,inactive,inactive,inactive,23.4 µM (active),–,inactive,–,–
